The record followed here is PubChem BioAssay (NCI).

This is part of a sample that, as a whole, favours compounds with a hit. Of some 83,000 tested, about 20% had one in any assay.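 Single-dose data. Exposure time 48 hours. Values below 10 considered active.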 Unmarked numbers belong to inactive results. The source made the active and inactive calls.

Test in all cases: NCI-60 one-dose screen, 48 h (100 = growth as untreated, 0 = no growth, -100 = all killed)
Holding throughout (details): 10 µM unless noted

Assay [1] has as its system DU-145 prostate.
Assay [2] deals with K-562 leukemia.
Assay [3] deals with MALME-3M melanoma.
The subject of assay [4] is MDA-MB-231 breast.
The subject of assay [5] is RXF 393 renal.
Assay [6] has as its system SF-268 CNS.
Assay [7] relates to SF-295 CNS.
Assay [8] concerns SF-539 CNS.
Assay [9] deals with UACC-257 melanoma.
Assay [10] concerns M14 melanoma.
Assay [11] has as its system HCT-15 colon.
The subject of assay [12] is HT29 colon.
The test system of assay [13] is SNB-75 CNS.
Assay [14] deals with SNB-19 CNS.
Assay [15] has as its system U251 CNS.
The test system of assay [16] is PC-3 prostate.
Assay [17] concerns SK-MEL-5 melanoma.
Assay [18] concerns UACC-62 melanoma.
The test system of assay [19] is SK-MEL-28 melanoma.

Turning to `Cn1cc(-c2nc(N)nnc2-c2c[nH]c3ccc(Br)cc23)c2cccnc21`, the growth in assay [1] is 59.7%; in assay [2], 24.5%; in assay [3] it was 57%; in assay [4] it was 63.1%; in [5] it was 63.9%; in assay [6], 66.7%. The growth is 18.1% in [7]; 20.1% in assay [8]; 81.3% in [9]; 33.9% in [10]; 33.2% in assay [11]; 23.1% in assay [12]. Further, the growth in assay [13] was 31.3%; in assay [14], 52.7%; in assay [15], 39.5%; in assay [16], 59.9%; in assay [17] it was 26.3%; in [18], 53.9%. In addition, the growth in assay [19] was 59.9%.

As for `O=C(N=Nc1c(O)[nH]c2ccc([N+](=O)[O-])cc12)c1ccc2nc(-c3ccccc3)[nH]c2c1`, the growth in [1] is 57.9%; in assay [2] it was 48.1%; in assay [3], 30.7%; in assay [4], 59.5%; in assay [5], 74.6%; in [6], 53.3%. The growth is 102% in [7]; 6.74% (active) in assay [8]; 84.6% in assay [9]; 83.8% in assay [10]; 105% in [11]; 110% in assay [12]. Besides, the growth in [13] is 95.7%; in assay [14], 43.6%; in [15] it was 34.8%; in assay [16], 53.3%; in assay [17], 97.7%; in [18], 75.5%. Also, in [19], the growth is 60.8%.

With `COc1cc2c(c(OC)c1OC)C(=O)CC(c1cccc(NC(=O)c3cc(N)ccc3Cl)c1)O2` (stereo not given), the growth was 47.3% in [1]; 15.6% in assay [2]; 54% in assay [3]; 42.7% in [4]; 46% in [5]; 60.4% in assay [6]. The growth in assay [7] is 78.9%; in assay [8], 56.6%; in assay [9] it was 64.9%; in [10], 56%; in assay [11], 22.3%; in assay [12], 79.9%. Moreover, the growth in assay [13] is 43.7%; in assay [14], 77.4%; in assay [15] it was 65.6%; in [16], 47.3%; in assay [17], 35.8%; in [18], 61.7%. Also, the growth in [19] is 56.8%.

`CCCCNC(=S)Nc1ccc(OCc2nc3ccccc3[nH]2)cc1`: the growth in [1] is 58.9%; in assay [2], 28.6%; in [3], 77.5%; in assay [4], 65.2%; in assay [5], 99.5%; in assay [6], 44.2%. The growth in assay [7] is 53.7%; in assay [8], 56.2%; in assay [9], 83.5%; in assay [10], 55.1%; in [11] it was 47.9%; in assay [12], 50.3%. Also, the growth was 56% in assay [13]; 70% in assay [14]; 57.4% in [15]; 58.2% in assay [16]; 78% in [17]; 38.2% in assay [18]. In addition, the growth in assay [19] is 88.2%.

Consider `O=C(COc1ccc(NC(=O)Nc2ccc(Cl)c(Cl)c2)cc1)N=Nc1c(O)[nH]c2ccc(Br)cc12`, for which the growth in assay [1] was -30.1% (active); in assay [2], 7.78% (active); in [3], -85.4% (active); in assay [4], -59.3% (active); in assay [5] it was -54.3% (active); in assay [6] it was 1.44% (active). Moreover, the growth in assay [7] was -68.3% (active); in assay [8], -90.8% (active); in assay [9], -76.5% (active); in assay [10], -63.8% (active); in assay [11], 27%; in [12], -46.2% (active). For the same compound, the growth in [13] is 7.51% (active); in assay [14], -5.58% (active); in [15] it was -84.7% (active); in assay [16], -16.6% (active); in assay [17], -89% (active); in [18] it was -35.5% (active). The growth in [19] was -77% (active).

Consider `Cc1cc2nc3c4ccccc4n(CC4=NCCN4)c3nc2cc1C`, for which the growth in assay [1] was 2.14% (active); in assay [2] it was -13.1% (active); in [3], -92.7% (active); in assay [4] it was -43.2% (active); in [5] it was -67.2% (active); in assay [6] it was 40.7%. The growth in assay [7] is -74.8% (active); in assay [8], -94.2% (active); in assay [9], -44.4% (active); in assay [10] it was -79.2% (active); in assay [11] it was 0.357% (active); in assay [12], -74.3% (active). The growth was 25.1% in assay [13]; 15.8% in assay [14]; -72.5% (active) in assay [15]; -91.7% (active) in assay [17]; -91.2% (active) in [18].

Regarding `COc1cc2oc(-c3cccc(C(=O)Nc4ccc(Cl)cc4)c3)cc(=O)c2c(OCCNC(=O)[C@H](CCC(=O)OC(C)(C)C)NC(=O)OC(C)(C)C)c1OC`, the growth was 108% in assay [1]; 81.5% in assay [2]; 106% in assay [3]; 85.4% in [4]; 84.3% in assay [5]; 81.8% in assay [6]. Also, the growth was 94.5% in assay [7]; 87.8% in assay [8]; 107% in assay [9]; 106% in assay [10]; 100% in [11]; 108% in [12]. In addition, the growth in assay [13] is 74.2%; in [14], 94.8%; in [15] it was 96.8%; in assay [16], 83.5%; in assay [17], 89.3%; in assay [18], 82%. Besides, the growth in assay [19] is 99.2%.

Regarding `O=C1NC(=O)/C(=C/c2ccccc2OCc2cc3ccccc3nc2Cl)S1`, the growth is 90.5% in assay [1]; 84.6% in [2]; 82.8% in assay [3]; 64.2% in [4]; 72.8% in [5]; 58.7% in assay [6]. Also, the growth in [7] was 72%; in assay [8], 70.8%; in [9], 89.4%; in assay [10] it was 120%; in [11], 84%; in assay [12] it was 108%. Besides, the growth in [13] was 46.9%; in [14], 39.2%; in assay [15] it was 58%; in assay [16], 112%; in [17], 67.6%; in assay [18] it was 52%. Moreover, the growth in [19] is 102%.
